{"source": "PubChem BioAssay (NCI)", "note": "About 83,000 compounds went through this panel and 20% of them were active in at least one assay; those are over-represented in the sample as a whole.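 96-well plates, one dose, 48 hours. Percent growth reported; active if below 10.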 Unmarked numbers belong to inactive results. Active and inactive are the calls of the source."}
{"system": "HL-60(TB) leukemia", "experiment": "NCI-60 one-dose screen, 48 h (100 = growth as untreated, 0 = no growth, -100 = all killed)", "conditions": "10 µM unless noted"}
{"smiles": "CC12CC[C@@H]3[C@]4(C)COC(c5cn[nH]c5-c5ccc(Cl)cc5)O[C@@H]4CC[C@@]3(C)[C@@H]1CC(C1=CCOC1=O)O2", "note": "(stereo partly drawn)", "growth": "3.37% (active)"}
{"smiles": "O=C(Nc1ccc(F)cc1)Nc1nc2ccc([N+](=O)[O-])cc2s1", "growth": "-11.5% (active)"}
{"smiles": "COc1ccc(/C=C/C(=O)c2ccc(NC(=O)CN3C(=O)NC(C)(c4ccccc4)C3=O)cc2)cc1", "note": "(stereo not drawn)", "growth": "67.3%"}
